Measurements taken from PubChem BioAssay (NCI).
About 79,000 compounds went through this panel and 15% of them were active in at least one assay; those are over-represented in the sample as a whole. Values without a mark were called inactive. The source made the active and inactive calls. Rule as the data show it: active = growth inhibition above about 70%; inactive = the rest.

Assay: NCI Yeast Anticancer Drug Screen. Data for the sgs1 strain (AID 173);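 also: 0% = growth of vehicle-only control cultures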
Conditions: S. cerevisiae sgs1 mutant, stronger effect = higher value
Description: Growth inhibition of yeast strains with defined genetic alterations is measured as a screen for potential anti-cancer activity. Selected strains with alterations in DNA damage repair or cell cycle control were exposed to compounds and growth inhibition was measured relative to vehicle treated controls. The strain used in this assay is sgs1

Row | Structure (SMILES) | growth inhibition (at 1.2 µM) | growth inhibition (at 3.7 µM) | growth inhibition (at 11.0 µM) | growth inhibition (at 33.0 µM) | growth inhibition (at 100.0 µM)
1 | COc1ccc2c(c1)[nH]c1c(/C=C/c3ccccc3)nccc12 | 2% | -7% | -3% | 78% (active) | 97% (active)
2 | OCCN(CCO)c1ccc2c(c1)Cc1ccccc1-2 | -14% | -10% | 13% | 44% | 76% (active)
3 | Cc1ccc(Nc2n[nH]c(=S)s2)cc1 | -34% | -36% | -25% | 41% | 88% (active)
4 | CCN(CC)N=Nc1c(C(N)=O)n[nH]c1C | -1% | -1% | -2% | 9% | 43%
5 | C=C(C)[C@@H]1CCc2c(O)c(O)c(=O)cc(C)c2C1 | 1% | 24% | 50% | 81% (active) | 98% (active)
6 | CCOC(=O)C1=C(C)NC(C)=C(C(=O)OCC)C1c1ccc(C)cc1 | 15% | 21% | 66% | 98% (active) | 96% (active)
7 | CN(C)CCN1C(=O)c2cccc3cc([N+](=O)[O-])cc(c23)C1=O | -24% | -2% | 8% | 12% | 61%
8 | O=C(O)c1cccc2cccc(-c3c4ccc(=O)cc-4oc4cc(O)ccc34)c12 | 34% | 31% | 74% (active) | 85% (active) | 95% (active)
